Assay results published in ChEMBL document CHEMBL3988442, “University of Dundee, Small-Polar-MMV Screening Library” (2021).
For part of these data: Entries with a potency or affinity are not part of this list.

Legend:
Parameters in all cases: scale not given: direction of the effect not stated beside the values
[1] = molecular target: Protein translocase subunit SecA (Escherichia coli (strain K12)) (UniProt P10408); assay: Assay to Identify E. coli SecA ATPase Inhibitors; type: functional; conditions: 30 µM
Protein translocase subunit SecA (Escherichia coli (strain K12)), sequence (P10408 whole entry): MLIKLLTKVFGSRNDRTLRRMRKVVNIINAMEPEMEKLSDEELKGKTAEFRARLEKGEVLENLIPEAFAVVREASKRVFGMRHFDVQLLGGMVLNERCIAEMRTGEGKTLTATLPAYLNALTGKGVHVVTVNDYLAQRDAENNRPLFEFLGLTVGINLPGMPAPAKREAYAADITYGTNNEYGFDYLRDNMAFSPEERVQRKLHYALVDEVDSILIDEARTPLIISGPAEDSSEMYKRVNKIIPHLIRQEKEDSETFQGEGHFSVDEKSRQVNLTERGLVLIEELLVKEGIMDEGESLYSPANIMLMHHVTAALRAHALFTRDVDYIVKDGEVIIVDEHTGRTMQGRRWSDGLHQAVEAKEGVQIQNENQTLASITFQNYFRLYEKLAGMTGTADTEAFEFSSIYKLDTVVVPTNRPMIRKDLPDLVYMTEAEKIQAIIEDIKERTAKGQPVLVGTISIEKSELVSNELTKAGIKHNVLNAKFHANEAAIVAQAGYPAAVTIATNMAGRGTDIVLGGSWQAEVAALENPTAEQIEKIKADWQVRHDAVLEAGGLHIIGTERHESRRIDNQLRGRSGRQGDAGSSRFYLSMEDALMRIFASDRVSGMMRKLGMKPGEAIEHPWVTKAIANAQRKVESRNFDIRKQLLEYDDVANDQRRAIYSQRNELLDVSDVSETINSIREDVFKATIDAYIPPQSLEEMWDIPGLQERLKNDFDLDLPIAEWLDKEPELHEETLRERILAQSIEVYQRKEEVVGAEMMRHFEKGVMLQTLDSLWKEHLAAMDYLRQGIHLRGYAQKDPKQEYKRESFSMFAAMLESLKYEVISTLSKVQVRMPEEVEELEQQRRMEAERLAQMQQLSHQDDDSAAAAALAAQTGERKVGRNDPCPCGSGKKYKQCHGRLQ

[2] = molecular target: T1, Ubiquitin-activating enzyme e1, putative (Leishmania donovani (strain BPK282A1)) (UniProt E9BSI1); assay: Leishmania donovani Ubiquitin Activating Enzyme (LdE1); type: functional; conditions: 30 µM
T1 sequence (whole entry): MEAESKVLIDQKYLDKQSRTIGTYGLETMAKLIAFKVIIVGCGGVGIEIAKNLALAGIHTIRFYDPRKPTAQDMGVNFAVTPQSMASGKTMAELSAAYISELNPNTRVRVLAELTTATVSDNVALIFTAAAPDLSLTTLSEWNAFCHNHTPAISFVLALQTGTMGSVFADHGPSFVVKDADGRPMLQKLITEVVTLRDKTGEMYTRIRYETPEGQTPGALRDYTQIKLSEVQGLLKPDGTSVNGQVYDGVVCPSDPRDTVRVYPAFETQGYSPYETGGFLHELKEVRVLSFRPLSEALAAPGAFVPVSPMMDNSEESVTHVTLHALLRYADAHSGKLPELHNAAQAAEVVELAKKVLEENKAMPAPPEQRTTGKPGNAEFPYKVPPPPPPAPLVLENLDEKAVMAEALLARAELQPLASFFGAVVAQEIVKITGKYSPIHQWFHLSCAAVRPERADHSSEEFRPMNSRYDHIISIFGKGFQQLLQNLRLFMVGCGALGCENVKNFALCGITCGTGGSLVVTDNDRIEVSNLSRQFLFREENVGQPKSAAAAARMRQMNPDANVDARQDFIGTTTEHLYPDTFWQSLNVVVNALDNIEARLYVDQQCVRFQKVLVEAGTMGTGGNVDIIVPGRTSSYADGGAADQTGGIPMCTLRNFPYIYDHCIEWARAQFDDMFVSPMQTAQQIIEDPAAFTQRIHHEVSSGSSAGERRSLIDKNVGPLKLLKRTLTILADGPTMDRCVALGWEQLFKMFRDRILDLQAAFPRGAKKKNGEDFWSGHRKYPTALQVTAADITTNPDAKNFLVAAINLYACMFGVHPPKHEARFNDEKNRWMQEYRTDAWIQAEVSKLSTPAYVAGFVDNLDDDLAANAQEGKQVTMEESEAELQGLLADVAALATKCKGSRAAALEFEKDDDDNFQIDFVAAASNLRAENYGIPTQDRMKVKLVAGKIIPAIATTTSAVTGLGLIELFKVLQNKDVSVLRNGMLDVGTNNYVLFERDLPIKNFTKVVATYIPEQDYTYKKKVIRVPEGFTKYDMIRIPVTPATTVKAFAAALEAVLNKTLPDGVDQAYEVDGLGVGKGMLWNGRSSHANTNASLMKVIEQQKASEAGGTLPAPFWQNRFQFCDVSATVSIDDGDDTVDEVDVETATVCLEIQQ

[3] = molecular target: Sialic acid-binding Ig-like lectin 9 (Homo sapiens) (UniProt Q9Y336); assay: Hs-Siglec9 ALPHAscreen SOP 20170721; conditions: 10 µM
Sialic acid-binding Ig-like lectin 9 (Homo sapiens), sequence (Q9Y336 whole entry): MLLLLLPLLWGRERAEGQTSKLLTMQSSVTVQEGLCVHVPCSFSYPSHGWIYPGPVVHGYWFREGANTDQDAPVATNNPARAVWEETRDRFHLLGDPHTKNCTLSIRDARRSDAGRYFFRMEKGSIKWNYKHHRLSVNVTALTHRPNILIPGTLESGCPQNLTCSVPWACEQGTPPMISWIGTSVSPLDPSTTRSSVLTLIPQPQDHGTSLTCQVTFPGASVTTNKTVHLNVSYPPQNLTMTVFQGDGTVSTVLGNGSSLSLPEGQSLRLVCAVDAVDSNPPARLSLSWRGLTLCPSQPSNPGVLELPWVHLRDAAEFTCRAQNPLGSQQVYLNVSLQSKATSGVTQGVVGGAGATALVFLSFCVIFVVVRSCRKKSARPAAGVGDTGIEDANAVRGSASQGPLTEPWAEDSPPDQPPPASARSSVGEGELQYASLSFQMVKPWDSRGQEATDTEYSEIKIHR

Trypanosoma cruzi = assay: Trypanosoma cruzi phosphomannomutase and mannose-1-phosphate guanylyltransferase assay; type: functional; conditions: 10 µM
[4] = molecular target: T2, Arginase-2, mitochondrial (Homo sapiens) (UniProt P78540); assay: in vitro enzyme assay to detect the production of urea directly proportional to the activity of Arginase II; type: functional; conditions: 33.3 µM; note: in the data most compounds retested in dose-response had high values
T2 sequence (whole entry): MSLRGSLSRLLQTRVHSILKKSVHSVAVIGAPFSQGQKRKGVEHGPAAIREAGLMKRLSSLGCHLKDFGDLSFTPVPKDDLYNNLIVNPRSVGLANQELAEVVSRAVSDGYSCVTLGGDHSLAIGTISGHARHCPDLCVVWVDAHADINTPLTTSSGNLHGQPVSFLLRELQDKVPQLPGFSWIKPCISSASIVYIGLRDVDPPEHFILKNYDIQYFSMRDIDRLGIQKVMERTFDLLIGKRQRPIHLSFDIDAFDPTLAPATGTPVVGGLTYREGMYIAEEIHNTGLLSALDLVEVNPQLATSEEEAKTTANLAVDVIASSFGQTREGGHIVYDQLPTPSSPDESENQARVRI

[5] = molecular target: T3, Proteasome subunit beta (Trypanosoma cruzi) (UniProt O96673); assay: Trypanosoma cruzi proteasome chymotrypsin-like activity (TcProtChymo) assay.; note: in the data most compounds retested in dose-response had high values; type: functional; conditions: 9.37 µM
T3 sequence (whole entry): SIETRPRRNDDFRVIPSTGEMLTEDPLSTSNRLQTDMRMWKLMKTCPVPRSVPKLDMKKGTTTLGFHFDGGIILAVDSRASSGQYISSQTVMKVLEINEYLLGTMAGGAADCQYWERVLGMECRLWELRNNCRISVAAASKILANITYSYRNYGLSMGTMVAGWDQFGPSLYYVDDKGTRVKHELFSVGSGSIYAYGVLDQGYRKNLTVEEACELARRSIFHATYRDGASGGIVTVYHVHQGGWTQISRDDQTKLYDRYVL

Homo sapiens = species: Homo sapiens; assay: To identify inhibition of the IFN signalling (Jak-Stat) pathway via expression of an eGFP reporter gene under the control of an IFN-stimulated response element (ISRE) containing MxA promoter.; type: functional; conditions: 30 µM
[6] = molecular target: T4, Tyrosyl-tRNA synthetase, putative (Trypanosoma cruzi (strain CL Brener)) (UniProt Q4DSP6); assay: Trypanosoma cruzi tyrosyl tRNA synthetase (TcYRS) _High Tyrosine SOP; type: functional; conditions: 30 µM; note: in the data most compounds retested in dose-response had high values
T4 sequence (whole entry): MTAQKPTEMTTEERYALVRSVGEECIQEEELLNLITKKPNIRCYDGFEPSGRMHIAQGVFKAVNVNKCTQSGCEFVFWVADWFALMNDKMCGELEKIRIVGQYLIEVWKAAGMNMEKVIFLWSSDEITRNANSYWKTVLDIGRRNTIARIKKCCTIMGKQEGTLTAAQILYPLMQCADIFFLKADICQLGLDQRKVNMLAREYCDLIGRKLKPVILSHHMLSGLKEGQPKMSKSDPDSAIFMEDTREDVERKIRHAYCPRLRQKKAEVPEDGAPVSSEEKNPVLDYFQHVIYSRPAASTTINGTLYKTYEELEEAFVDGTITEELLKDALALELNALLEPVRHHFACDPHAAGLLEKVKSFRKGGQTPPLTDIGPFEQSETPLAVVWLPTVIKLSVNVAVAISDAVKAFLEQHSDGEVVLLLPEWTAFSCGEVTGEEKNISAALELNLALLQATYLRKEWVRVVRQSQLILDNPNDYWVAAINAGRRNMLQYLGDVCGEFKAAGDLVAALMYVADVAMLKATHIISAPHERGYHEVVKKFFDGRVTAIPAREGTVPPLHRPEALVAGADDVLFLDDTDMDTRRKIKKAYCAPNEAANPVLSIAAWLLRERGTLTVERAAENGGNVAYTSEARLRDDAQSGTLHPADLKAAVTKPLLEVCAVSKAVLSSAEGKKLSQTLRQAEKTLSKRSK

[7] = molecular target: T4, Tyrosyl-tRNA synthetase, putative (Trypanosoma cruzi (strain CL Brener)); assay: Trypanosoma cruzi tyrosyl tRNA synthetase (TcYRS) SOP; type: functional; conditions: 30 µM
[8] = molecular target: Chromo domain-containing protein 1 (Saccharomyces cerevisiae (strain ATCC 204508 / S288c) (Baker's yeast)) (UniProt P32657); assay: ScCHD-1 Enzyme Inhibition Assay; type: functional; conditions: 30 µM; note: in the data most compounds retested in dose-response had high values
Chromo domain-containing protein 1 (Saccharomyces cerevisiae (strain ATCC 204508 / S288c) (Baker's yeast)), sequence (P32657 whole entry, the tested form may be a part): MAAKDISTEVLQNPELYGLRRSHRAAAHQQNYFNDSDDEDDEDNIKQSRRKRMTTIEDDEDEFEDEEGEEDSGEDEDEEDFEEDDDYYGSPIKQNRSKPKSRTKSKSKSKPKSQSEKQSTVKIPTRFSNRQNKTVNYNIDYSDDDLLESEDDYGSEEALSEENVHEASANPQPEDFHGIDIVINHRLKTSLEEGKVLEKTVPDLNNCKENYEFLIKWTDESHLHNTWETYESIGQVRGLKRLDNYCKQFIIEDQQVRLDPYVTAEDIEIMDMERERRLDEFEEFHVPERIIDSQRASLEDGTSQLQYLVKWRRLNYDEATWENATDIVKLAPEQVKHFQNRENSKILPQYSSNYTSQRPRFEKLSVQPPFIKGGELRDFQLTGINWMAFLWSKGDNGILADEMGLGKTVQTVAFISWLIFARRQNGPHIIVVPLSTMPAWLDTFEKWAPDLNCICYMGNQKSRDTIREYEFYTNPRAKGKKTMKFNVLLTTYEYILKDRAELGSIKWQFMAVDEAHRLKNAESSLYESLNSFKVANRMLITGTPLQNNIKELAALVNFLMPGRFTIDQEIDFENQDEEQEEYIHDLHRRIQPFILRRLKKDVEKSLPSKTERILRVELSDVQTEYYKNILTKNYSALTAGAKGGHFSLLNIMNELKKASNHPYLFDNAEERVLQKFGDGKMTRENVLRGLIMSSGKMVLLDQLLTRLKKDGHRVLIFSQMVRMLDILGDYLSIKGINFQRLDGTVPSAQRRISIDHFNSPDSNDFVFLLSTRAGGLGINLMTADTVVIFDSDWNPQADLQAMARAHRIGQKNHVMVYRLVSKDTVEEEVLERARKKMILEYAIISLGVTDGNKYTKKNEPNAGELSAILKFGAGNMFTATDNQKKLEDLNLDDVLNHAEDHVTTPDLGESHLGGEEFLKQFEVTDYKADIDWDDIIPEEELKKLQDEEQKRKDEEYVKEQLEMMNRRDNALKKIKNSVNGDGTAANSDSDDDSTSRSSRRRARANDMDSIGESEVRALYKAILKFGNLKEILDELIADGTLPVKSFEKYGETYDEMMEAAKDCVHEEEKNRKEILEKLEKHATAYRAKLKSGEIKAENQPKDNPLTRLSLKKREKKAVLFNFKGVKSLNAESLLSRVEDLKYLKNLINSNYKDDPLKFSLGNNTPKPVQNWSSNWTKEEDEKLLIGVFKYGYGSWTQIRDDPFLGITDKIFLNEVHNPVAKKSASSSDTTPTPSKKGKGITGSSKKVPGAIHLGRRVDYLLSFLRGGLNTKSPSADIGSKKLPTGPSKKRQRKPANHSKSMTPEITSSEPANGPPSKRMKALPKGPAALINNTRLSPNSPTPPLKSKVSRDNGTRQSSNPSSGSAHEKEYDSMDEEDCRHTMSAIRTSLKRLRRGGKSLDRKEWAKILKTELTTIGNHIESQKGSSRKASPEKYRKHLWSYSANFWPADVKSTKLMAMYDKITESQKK

| SMILES | Percent Effect [1] [%] | Percent Effect [2] [%] | Percent Effect [3] [%] | Percent Effect (Trypanosoma cruzi) [%] | Percent Effect [4] [%] | Percent Effect [5] [%] | Percent Effect (Homo sapiens) [%] | Percent Effect [6] [%] | Percent Effect [7] [%] | Percent Effect [8] [%] |
| --- | --- | --- | --- | --- | --- | --- | --- | --- | --- | --- |
| Cc1ccc(OCCC(=O)N2CCN(c3cnccn3)CC2)cc1C | 1.26 | 13 | -2.1 | -5.78 | 3.48 | 14.9 | 16.1 | 6.86 | 18.8 | -6.5 |
| Cc1ccc(OC2(C(=O)O)CCN(C(=O)c3ccc(F)cc3)CC2)cn1 | -6.12 | -2.7 | 27.8 | 9.41 | -1.05 | 1.88 | -18.1 | 2.66 | 7.32 | -1.29 |
| c1ccc(CN2CCOCC3(CCN(C4CCOCC4)C3)C2)cc1 (stereo not given) | -5.53 | 6.49 | -8.07 | -4.58 | -3.24 | 22.9 | 8.96 | 3.68 | 10.3 | -0.0594 |
| c1ccc(CNC2CCc3ncnn3C2)nc1 (stereo not given) | 0.311 | 12.8 | -14.6 | -4.98 | 1.23 | 21.1 | 30.1 | 9.09 | 20.5 | -2.61 |
| COCCc1noc(CN2CCCC2c2c(C)nn(C)c2C)n1 (stereo not given) | -3.14 | 0 | 5.73 | 5.22 | -0.887 | 3.14 | -16.4 | 1.58 | 2.56 | -6.66 |
| CCn1nc(C)c(CCNC(=O)C2CCCN(C(=O)N(C)C)C2)c1C (stereo not given) | -5.72 | 0 | -0.0434 | -2.04 | 1.05 | 14.6 | 8.52 | 3.72 | 4.88 | -3.32 |
| Cc1ccccc1CC(=O)N(C)C1CCN(c2ccccn2)CC1 | -6.18 | 10.7 | 3.6 | 5.22 | -1.33 | 15 | 6.38 | 5.79 | 12.8 | -17.5 |
| CC(C)CC(CNC(=O)NCc1cc[nH]n1)N1CCOCC1 (stereo not given) | -1.69 | 17.9 | -27 | 7.04 | 0.82 | 17.8 | 11.6 | 4.31 | 20.5 | 25 |
| CCn1nc(C)c(CCNC(=O)C2CCCN(CC(N)=O)C2)c1C (stereo not given) | -8.24 | 8.11 | 27.7 | 9.02 | 9.44 | 5.14 | 12.5 | 10.1 | 17.1 | -5.53 |
| CC(C)c1ncncc1C(=O)NCCN1CCCS1(=O)=O | -3.82 | 5.13 | -1.57 | 7.98 | 3.69 | 3.5 | 1.77 | 1.44 | 10.8 | 1.18 |
| O=C(c1cc(Cl)c2c(c1)OCO2)N1CCCC(n2ccnc2)C1 (stereo not given) | -2.43 | 5.33 | 3.84 | 2.01 | 0 | 7.72 | 9.8 | -6.84 | 5.13 | -5.15 |
| CCCc1c(C(=O)NC2CCCC2)nnn1-c1ccc(OC)cc1 | 107 | 17.3 | -6.12 | 0 | 6.2 | 8.37 | 27 | -1.06 | 7.5 | -16.8 |
| CCC(=O)N(C)CC(=O)Nc1ccc(Br)cn1 | -6.29 | 2.67 | 0.577 | -4.22 | 1.77 | 6.87 | 8.04 | -0.526 | 2.56 | -5.17 |
| O=C(NCCCn1ccnc1)N1CCN(c2cccs2)CC1 | -5.79 | -10.4 | 7.23 | 2.42 | -9.22 | 12.8 | -11.9 | 28.4 | 11.8 | 0.725 |
| Cc1cc(C)n(CC2CCCN2CCc2ccncc2)n1 (stereo not given) | -5.42 | 7.69 | -18.5 | 12.5 | -2.87 | 17.1 | 5.12 | 3.35 | 20.5 | -3.37 |
| CCOCC1CN(S(C)(=O)=O)Cc2cnn(CC3CCOCC3)c21 (stereo not given) | -3.9 | 1.3 | -0.726 | -5.94 | -5.26 | 10.5 | 0.606 | 3.68 | 12.8 | -2.94 |
| O=C(C1CCCCC1)N1CCC2(CCCN2CC2CC2)CC1 | -2.94 | 11.7 | -2.33 | -3.56 | 1.37 | 3.18 | 13.7 | 2.9 | 2.5 | -6.38 |
| CCCc1noc(CN2CCCC2c2c(C)nn(C)c2OC)n1 (stereo not given) | -8.89 | -2.67 | -1.2 | -1.61 | 3.1 | 2.29 | 9.23 | -2.63 | -2.56 | -6.05 |
| Cc1cnc(CN2CCCC(c3cc(C(F)(F)F)[nH]n3)C2)cn1 (stereo not given) | -4.31 | 2.67 | 2.93 | -2.21 | 3.55 | 2.97 | 10.5 | 4.74 | 17.9 | -4.75 |
| CCCN(C(=O)COC)c1nc2c(s1)CCc1c-2cnn1C | 6.68 | 52 | 21 | -3.16 | 23.9 | 2.79 | 17.9 | -13.8 | -15 | -18.2 |
| Cc1ccc2cc(C(=O)NCCn3nc4ccccn4c3=O)[nH]c2c1 | -1.72 | 10.3 | -11.1 | -8.36 | 1.23 | 16.3 | 19.6 | -1.44 | 1.21 | -7.76 |
